Our source for the efficacy, AC50 and outcome values is PubChem BioAssay (NCATS).

For assay [1] the following is noted: Ebola virus entry assay, green fluorescence channel.
For assay [2] the following is noted: Ebola virus entry assay, blue channel fluorescence.
For assay [3] the following is noted: Ebola virus entry assay, ratio channel.
For assay [4] the following is noted: Ebola virus entry assay, reporter ratio channel; Channel type: primary.

Unmarked numbers belong to inactive results. For part of these data: Results with a measured potency or affinity are listed apart. The source made the active and inactive calls. The rule behind the calls is not given here.
Throughout, for efficacy: 0% is about no effect.

In the case of `CN1CCC(N(Cc2cccs2)c2ccccc2)CC1`, the efficacy in assay [1] is 53.5%. The AC50 is 3.55 µM (active) in assay [2], 3.16 µM (active) in assay [3] and 3.16 µM (active) in assay [4].
In the case of `Oc1ccc([C@H]2CNCc3c2ccc(O)c3O)cc1O`, the efficacy in assay [1] was 69.3%. For the same compound, the AC50 in assay [2], in assay [3] and in assay [4] was 14.1 µM (active) throughout.
Consider `Cc1nc2ccccc2n1Cc1ccc(Cl)cc1`, for which the efficacy in assay [1] was 42.7%. Further, the outcome in assay [2], in assay [3] and in assay [4] was inactive.
As for `NCc1ccccc1Sc1ccccc1CO`, the efficacy in assay [1] is 118%. Further, the AC50 in assay [2] is 39.8 µM (active); in assay [3] it was 20 µM (active); in assay [4], 20 µM (active).
Turning to `CCCCc1ccc2nc(NC(=O)OC)[nH]c2c1`, the efficacy in assay [1] was 19%. The AC50 in assay [2] is 15.8 µM (active). The result in assay [3] and in assay [4] was inactive.
Turning to `CN(C)CCCOc1nn(Cc2ccccc2)c2ccccc12`, the efficacy in assay [1] was 54.9%. Besides, the concentration at half-maximal activity (AC50) in assay [2] is 7.94 µM (active); in assay [3] it was 3.55 µM (active); in assay [4], 3.55 µM (active).
Turning to `CCC(=O)O[C@]1(C(=O)CCl)[C@@H](C)C[C@H]2[C@@H]3CCC4=CC(=O)C=C[C@]4(C)[C@@]3(F)[C@@H](O)C[C@@]21C`, the efficacy in assay [1] was 88.5%. Besides, the AC50 in assay [2], in assay [3] and in assay [4] was 31.6 µM (active) in each case.
Consider `C[C@@H]1CN(CCCn2c3ccccc3c3ccccc32)C[C@H](C)N1`, for which the efficacy in assay [1] is -134%. Also, the AC50 in assay [2], in assay [3] and in assay [4] was 3.16 µM (active) throughout.
In the case of `C/C(=C(/OCCOc1ccc(Cl)cc1)c1ccc(Cl)cc1Cl)n1ccnc1`, the efficacy in assay [1] is 81.6%. In addition, the AC50 in assay [2] and in assay [4] was 39.8 µM (active) each time. The outcome in assay [3] was inactive.
Regarding `Cc1ccc2c(c1)c1c3n2CCNC3CCC1` (stereo not drawn), the efficacy in assay [1] is 68.3%. The AC50 in assay [2], in assay [3] and in assay [4] was 28.2 µM (active) each time.
Consider `CC1COC2(c3ccccc3Cl)c3cc(Cl)ccc3NC(=O)CN12` (stereo not drawn), for which the efficacy in assay [1] is 68%. Besides, the half-maximal activity concentration (AC50) in assay [2], in assay [3] and in assay [4] was 28.2 µM (active) each time.
Take `Cc1cc(C(C)(C)C)c(O)c(C)c1CC1=NCCN1`: in assay [1], the efficacy was 52%. The AC50 in assay [2] and in assay [4] was 39.8 µM (active) in each case. The result in assay [3] was inactive.
Regarding `CN1CCN(C2=Nc3ccccc3Sc3ccc(Cl)cc32)CC1`, the efficacy in assay [1] was 66%. For the same compound, the AC50 in assay [2] and in assay [4] was 39.8 µM (active) each time. Also, the outcome in assay [3] was inactive.
With `CCCCOc1cc(C(=O)NCCN(CC)CC)c2ccccc2n1`, the efficacy in assay [1] is 119%. The values for the AC50 in assay [2], in assay [3] and in assay [4] were 12.6 µM (active), 10 µM (active) and 10 µM (active), respectively.
For the compound `CCN(CC)CCOC(=O)C(Cc1cccc2ccccc12)CC1CCCO1` (stereo not drawn), the efficacy in assay [1] was 78.5%. The AC50 is 12.6 µM (active) in assay [2], 11.2 µM (active) in assay [3] and 11.2 µM (active) in assay [4].
Consider `CCN(CCCc1ccccc1)CCCc1ccccc1`, for which the efficacy in assay [1] is 48.4%. Besides, the AC50 in assay [2] is 5.62 µM (active); in assay [3], 4.47 µM (active); in assay [4] it was 4.47 µM (active).
In the case of `CCN(CC)CCOC(=O)C(C)(c1ccccc1)c1ccccc1`, the efficacy in assay [1] was 52.6%. Also, the AC50 is 8.91 µM (active) in assay [2], 10 µM (active) in assay [3] and 10 µM (active) in assay [4].
As to `Clc1ccc(C(OCCN2CCCCC2)c2ccccc2)cc1` (stereo not drawn), the efficacy in assay [1] is 53.2%. The AC50 in assay [2], in assay [3] and in assay [4] was 14.1 µM (active) in each case.
As for `CN1CCCN(C(c2ccccc2)c2ccc(Cl)cc2)CC1` (stereo not drawn), the efficacy in assay [1] is 53.7%. In addition, the AC50 in assay [2], in assay [3] and in assay [4] was 3.16 µM (active) throughout.
As to `CC(C)(C)c1ccc(C(=O)CCCN2CCC(OC(c3ccccc3)c3ccccc3)CC2)cc1`, in assay [1], the efficacy was 47.5%. For the same compound, the AC50 was 7.94 µM (active) in assay [2], 8.91 µM (active) in assay [3] and 8.91 µM (active) in assay [4].
Take `Cc1nnc2n1-c1sc(CCc3ccc(CC(C)C)cc3)cc1C(c1ccccc1Cl)=NC2C` (stereo not drawn): the efficacy in assay [1] was 144%. Further, the AC50 in assay [2] is 39.8 µM (active); in assay [3], 31.6 µM (active); in assay [4] it was 31.6 µM (active).
Take `CC(Oc1c(Cl)cccc1Cl)C1=NCCN1` (stereo not drawn): the efficacy in assay [1] is 76.8%. Also, the AC50 in assay [2] and in assay [4] was 39.8 µM (active) each time. Further, the outcome in assay [3] was inactive.
For the compound `O=C(c1ccc(F)cc1)C1CCN(CCn2c(=O)[nH]c3ccccc3c2=O)CC1`, the efficacy in assay [1] was 78.1%. Moreover, the values for the AC50 in assay [2], in assay [3] and in assay [4] were 28.2 µM (active), 17.8 µM (active) and 17.8 µM (active), respectively.
As for `OC(CCN1CCCCC1)(c1ccccc1)c1ccccc1`, in assay [1], the efficacy was 36.7%. In addition, the AC50 in assay [2] is 31.6 µM (active); in assay [3] it was 28.2 µM (active); in assay [4], 28.2 µM (active).
For the compound `CN1CCC(OC(c2ccccc2)c2ccccc2)CC1`, the efficacy in assay [1] is 74.4%. The AC50 in assay [2] was 14.1 µM (active); in assay [3], 10 µM (active); in assay [4], 10 µM (active).
For `CCN(CC)CCCN(c1ccccc1)C1Cc2ccccc2C1`, in assay [1], the efficacy was 47.4%. Further, the AC50 in assay [2], in assay [3] and in assay [4] was 3.55 µM (active) throughout.
Take `CO[C@@H]1[C@@H](O[C@@H]2O[C@H](C)[C@@H](O[C@H]3C[C@@](C)(O)[C@@H](O)[C@H](C)O3)[C@H](N(C)C)[C@H]2O)[C@@H](CC=O)C[C@@H](C)[C@@H](O[C@@H]2CC[C@H](N(C)C)[C@@H](C)O2)/C=C/C=C/C[C@@H](C)OC(=O)C[C@H]1OC(C)=O`: in assay [1], the efficacy was 64.5%. Moreover, the AC50 in assay [2] was 3.16 µM (active); in assay [3], 3.55 µM (active); in assay [4] it was 3.55 µM (active).
